# Experimental data reported in PubChem BioAssay AID1345083 (National Center for Advancing Translational Sciences (NCATS), 2018).
# In all, about 94,000 compounds went through this assay and about 6,200 (6.6%) were called active. Inconclusive results (about 31%) are left out. The full list was thinned out, with actives kept by preference. A number with no mark means an inactive call. Calls come from the whole dose curve; as a rule, active = well fitted inhibition curve with a large enough effect; inconclusive = small, poorly fitted or top-dose-only effect; inactive = flat fitted curve, though single readings scatter.
# Test: Cytotoxic Profiling in HEK 293 Cell Line of Diverse Libraries Using Quantitative High-Throughput Screening; note: nearly all actives have a fitted effect of over 60% in size
# Conditions: HEK 293 viability, ATP luminescence (CellTiter-Glo), 48-72 h; series mostly up to 115 µM; activity change, negative = cytotoxicity: at the top concentration
# In short: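 Pintool-delivered compounds were incubated with HEK 293 cells (250 cells/well) at 37 degree Celsius for 48 or 72 hr. ATP-dependent luminescence (CellTiter-Glo) then reported remaining viable cells.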
# % is set by controls: 0 for no effect and ±100 for the full control effect; potency is the fitted concentration of half-maximal effect.
Compound,"activity change, negative = cytotoxicity",outcome,Potency
CCNC(=O)N1CC2CN(C(C)C)CC(C1)O2,-6.72%,–,–
CCCSc1ncc(CN2CC[C@H]3CNC[C@H]32)cn1,-10.3%,–,–
C=C[C@H]1CN2CC[C@H]1C[C@@H]2CNC(=O)c1ccc(C(F)(F)F)cc1,-7.78% [at 172 µM],–,–
C[S+](=O)([O-])N1CCC2(CC1)CC(c1cccnc1)=NO2,0.463%,–,–
COCC(=O)NC[C@H]1C[C@@H]2CCN1C[C@@H]2CN1CCN(C)CC1,-12.1% [at 172 µM],–,–
Cc1ccc(C(=O)NC[C@H]2C[C@@H]3CCN2C[C@@H]3c2cc(-c3ccco3)nc(C)n2)cc1,–,–,79.4 µM (active)
CN(C)C(=O)[C@H]1CN2CCC1C[C@@H]2Cn1cc(-c2ccc(-c3ccccc3)cc2)nn1 (some centres not stated),-17.4% [at 172 µM],–,–
O=S1(=O)NCC2(CCN(Cc3ccc(Cl)s3)C2)Oc2ncccc21 (configuration not stated),–,inactive,–
O=C(NC[C@H]1C[C@@H]2CCN1C[C@@H]2CN1CCN(c2ncccn2)CC1)c1ccc(C(F)(F)F)cc1,-17.4%,–,–
COCC1CN(Cc2ccsc2)CC12CCNCC2 (configuration not stated),-27.7%,–,–
FC(F)(F)CN1C2CCC1CN(c1cccc(Cl)n1)C2,–,inactive,–
COc1ccccc1-c1ccc(N2CC3CC(C2)c2cccc(=O)n2C3)nn1 (configuration not stated),1.75%,–,–
CC1=NOC2(CCN(Cc3c[nH]c4ccccc34)CC2)C1,4.67% [at 172 µM],–,–
Cc1nc(-c2ccc(C(F)(F)F)cc2)cc([C@H]2CN3CC[C@H]2C[C@@H]3CNC(=O)c2ccco2)n1,–,–,20 µM (active)
COc1ccc(CC(=O)N2C[C@@H]3CC[C@H](C2)N(CC2CCC2)C3)c(OC)c1,-22.9%,–,–
CNC1CCOCC1,–,inactive [at 287 µM],–
COc1ccccc1-c1cc([C@H]2CN3CC[C@H]2C[C@@H]3CNC(=O)c2ccco2)n(C)n1,4.65% [at 172 µM],–,–
COc1ccc(C(=O)NC[C@H]2C[C@@H]3CCN2C[C@@H]3c2cc(-c3ccccc3)nn2C)cc1,–,–,89.1 µM (active)
O=C(COc1ccccc1)N1C[C@@H]2C[C@H](C1)c1c(-c3ccccc3F)ccc(=O)n1C2,-23.1% [at 172 µM],–,–
O=C(Nc1ccc2n(c1=O)C[C@H]1C[C@@H]2CN(C(=O)c2ccccn2)C1)c1ccc(F)cc1,-3.73% [at 172 µM],–,–
CC(C)N1C[C@@H]2OCC(=O)N(Cc3cccnc3)[C@@H]2C1,-2.45% [at 230 µM],–,–
Cc1nc(-c2ccccc2)cc([C@H]2CN3CC[C@H]2C[C@@H]3CNC2CCN(C)CC2)n1,–,–,28.2 µM (active)
O=C([C@H]1CN2CCC1C[C@@H]2Cn1cc(-c2ccccc2)nn1)N1CCOCC1 (some centres not stated),0.574% [at 172 µM],–,–
O=C(Nc1ccccc1)[C@H]1CN2CCC1C[C@@H]2Cn1cc(CO)nn1 (some centres not stated),-2.81% [at 172 µM],–,–

Compound,"activity change, negative = cytotoxicity",outcome,Potency
CN1C[C@H]2CN(Cc3cnn(C)c3)CCN2C1=O,-15.1% [at 230 µM],–,–
Cc1ccc([C@@H]2CN(Cc3ncc[nH]3)[C@@H]3C4CCN(CC4)[C@@H]32)cc1,3.55%,–,–
CC(C)NC(=O)NC[C@H]1C[C@@H]2CCN1C[C@@H]2CN1CCCC1,2.65% [at 172 µM],–,–
Cc1nc(-c2ccccc2)cc([C@H]2CN3CC[C@H]2C[C@@H]3CNC2CCOCC2)n1,–,–,31.6 µM (active)
Cn1nc(-c2ccc(F)cc2)cc1[C@H]1CN2CC[C@H]1C[C@@H]2CNCc1ccccn1,–,–,63.1 µM (active)
Cn1nc(-c2cccs2)cc1[C@H]1CN2CC[C@H]1C[C@@H]2CNC(=O)CCCC(=O)O,–,inactive [at 172 µM],–
CN(C)[C@@H]1CN(C(=O)Cc2ccc(F)cc2)C[C@H]1CO,–,inactive,–
Cn1cccc1CN1CCC2(COc3ccncc3[S+](=O)([O-])N2)C1 (configuration not stated),-7.93%,–,–
Cn1nc(-c2cccs2)cc1[C@H]1CN2CC[C@H]1C[C@@H]2CNC(=O)Nc1ccccc1,–,–,112 µM (active)
CCCCOC(=O)N1C[C@H](C(=O)OCC)[C@H]2c3ccccc3N(C)C(=O)[C@]21C,-18.1% [at 57.5 µM],–,–
COc1cccc(C(=O)N2CCC3(CC2)NCc2ccccc2-n2ccnc23)c1,-24.7%,–,–
C#CCN1C(=O)[C@@H]2[C@H](c3ccccc31)[C@@H](C(=O)OCC)[C@@H](c1ccccc1)N2C(=O)COC,–,–,44.7 µM (active)
CC(=O)Nc1ccc(-c2ccc3n(c2=O)C[C@H]2C[C@@H]3CN(C3CCN(C)CC3)C2)cc1,-24.1% [at 172 µM],–,–
CCCCc1cn(C[C@H]2C[C@@H]3CCN2C[C@@H]3C(=O)NCCNC(C)=O)nn1,-2.52% [at 172 µM],–,–
Cc1ccccc1-c1ccc2n(c1=O)C[C@H]1C[C@@H]2CN(C(=O)CSCC(=O)O)C1,-1.03% [at 172 µM],–,–
Nc1cccc(-c2cn(C[C@H]3CC4CCN3C[C@@H]4C(=O)NCc3ccc(F)cc3)nn2)c1 (some centres not stated),-7.43% [at 172 µM],–,–
CC(=O)NCCNC(=O)[C@H]1CN2CCC1C[C@@H]2Cn1cc(-c2ccc(C(C)(C)C)cc2)nn1 (some centres not stated),-3.54%,–,–
COc1ccc(-c2cc([C@H]3CN4CC[C@H]3C[C@@H]4CNC(=O)c3ccccc3)n(C)n2)cc1OC,-10.2%,–,–
O=C([C@H]1CN2CCC1C[C@@H]2Cn1cc(CCO)nn1)N1CCCC1 (some centres not stated),–,inactive [at 172 µM],–
COc1ccccc1-c1cc([C@H]2CN3CC[C@H]2C[C@@H]3CNC(C)=O)n(C)n1,-4.81% [at 172 µM],–,–
O=C(Nc1ccc(Cl)cc1)N1C[C@@H]2C[C@H](C1)c1c(-c3ccccc3F)ccc(=O)n1C2,-4.3%,–,–
COc1ccccc1-c1cc([C@H]2CN3CC[C@H]2C[C@@H]3CNC(=O)c2ccco2)nc(C)n1,-23.8% [at 172 µM],–,–
COc1ccc(-c2cc([C@H]3CN4CC[C@H]3C[C@@H]4CNC(=O)C3CC3)n(C)n2)cc1OC,-9.12% [at 172 µM],–,–
